Test results: PubChem BioAssay (NCATS)
Calls of active or inactive are those of the source. The call rests on the fitted dose curve.

Experiments:
Assay in all cases: Confirmatory Screen for Target Class Profiling of Small Molecule Inhibitors of Methyltransferases (AID 1745852); on activity change, negative = inhibition: on the % scale 0 is the no-effect control and ±100 the full control effect
[1] = target: Catechol O-methyltransferase (Homo sapiens) (UniProt P21964); conditions: MTase-Glo luminescence, SAH detection, recombinant enzyme; measured here: COMT max response; stronger effect = lower value
[2] = target: Guanidinoacetate N-methyltransferase (Homo sapiens) (UniProt Q14353); conditions: MTase-Glo luminescence, SAH detection, recombinant enzyme; activity change, negative = inhibition: at 57.3 µM (top of the series) unless noted; series mostly up to 57.3 µM
[3] = target: Nicotinamide N-methyltransferase (Homo sapiens) (UniProt P40261); conditions: MTase-Glo luminescence, SAH detection, recombinant enzyme; measured here: NNMT max response; stronger effect = lower value
[4] = target: Phenylethanolamine N-methyltransferase (Homo sapiens) (UniProt P11086); conditions: MTase-Glo luminescence, SAH detection, recombinant enzyme; measured here: PNMT max response; stronger effect = lower value
Potency means the concentration at half of the fitted maximal effect.

Chain of Phenylethanolamine N-methyltransferase (Homo sapiens) (P11086 whole entry, looked up): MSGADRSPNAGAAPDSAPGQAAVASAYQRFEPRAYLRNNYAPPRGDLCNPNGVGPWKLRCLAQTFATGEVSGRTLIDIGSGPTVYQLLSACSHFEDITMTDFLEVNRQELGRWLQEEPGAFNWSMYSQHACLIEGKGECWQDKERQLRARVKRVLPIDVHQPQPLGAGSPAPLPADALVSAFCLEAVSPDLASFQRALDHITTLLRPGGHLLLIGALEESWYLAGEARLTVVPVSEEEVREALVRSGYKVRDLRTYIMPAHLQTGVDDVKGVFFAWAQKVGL
Chain of Nicotinamide N-methyltransferase (Homo sapiens) (P40261 whole entry, looked up): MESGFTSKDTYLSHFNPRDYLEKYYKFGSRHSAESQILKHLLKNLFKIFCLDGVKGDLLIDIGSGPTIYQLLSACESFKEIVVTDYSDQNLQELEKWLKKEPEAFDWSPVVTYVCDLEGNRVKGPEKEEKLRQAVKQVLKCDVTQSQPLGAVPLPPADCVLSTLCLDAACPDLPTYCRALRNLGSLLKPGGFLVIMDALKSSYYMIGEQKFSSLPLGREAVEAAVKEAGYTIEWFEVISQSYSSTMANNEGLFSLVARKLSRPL
Chain of Catechol O-methyltransferase (Homo sapiens) (P21964 whole entry, looked up): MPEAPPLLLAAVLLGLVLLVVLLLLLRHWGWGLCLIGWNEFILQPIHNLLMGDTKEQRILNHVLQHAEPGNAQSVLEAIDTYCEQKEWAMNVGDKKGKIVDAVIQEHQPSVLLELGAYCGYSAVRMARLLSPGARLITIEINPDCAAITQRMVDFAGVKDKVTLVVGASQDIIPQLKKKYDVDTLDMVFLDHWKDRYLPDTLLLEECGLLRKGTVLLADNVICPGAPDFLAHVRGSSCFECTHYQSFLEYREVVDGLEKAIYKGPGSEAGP

Row | SMILES | activity [1] | activity change, negative = inhibition [2] | activity [3] | activity [4] | Potency [2]
1 | CCCc1sc(NC(=O)C[C@H]2NC(=O)c3ccccc3NC2=O)nc1C(=O)OC | 4.16% | 2.83% | -4.71% | 3.73% | 
2 | CC1CCN(CCCNC(=O)CCc2nnc3n(Cc4ccccc4)c(=O)c4ccccc4n23)CC1 | 0.801% | 0% | -2.83% | 2.06% | 
3 | COc1ccc(CCNC(=O)c2ccc3c(=O)[nH]c4c(C(=O)NC5CCCC5)sc(=S)n4c3c2)cc1OC | -35.3% |  | -49.2% | -23% | 24.1 µM (active)
4 | O=c1c2ccccc2n2c(-c3cc(Cl)ccc3O)nnc2n1Cc1ccc(F)cc1 | -12.1% |  | -13.1% | -27.8% | 27.1 µM (active)
5 | COc1ccc(CN2C(=O)c3cc4sccc4n3CC2(C)C(=O)NC2CCC(C)CC2)cc1OC (stereo not given) | -5.8% | 0.162% | -79.1% | -7.08% | 
6 | Cc1ccc(-c2ccc(N)nc2)c2cccnc12 | -62.1% | 1.37% | -2.78% | 1.29% | 
7 | Cc1cc(F)ccc1NS(=O)(=O)c1ccc2[nH]c3c(c2c1)CCCC3 | 0% | 0.252% | -33.2% | 0% | 
8 | CC(C)Cn1c(=O)c2ccccc2n2c(CCC(=O)Nc3ccc(F)c(F)c3)nnc12 | -1.85% | 1.46% | -38.2% | -5.35% | 
9 | N#Cc1cc(CN2CCCC(C(=O)Nc3cccc(-c4ccc(F)cc4)c3)C2)c[nH]1 (stereo not given) | -4.34% | -9.38% | -14.2% | -5.67% | 
10 | CCOC(=O)c1cc2n(n1)CC(C)(C(=O)NCCC(C)C)N(c1ccccc1C)C2=O (stereo not given) | 2.78% |  | 3.85% | 1.34% | inactive
11 | O=C(CCn1c(=O)[nH]c2cc(S(=O)(=O)N3CCCCC3)ccc21)Nc1ccc(Cl)cc1 | -1.03% | 0% | -18.8% | -3.3% | 
12 | CN1CCC(N2CC[C@H](c3nc4ccc(C(F)(F)F)cc4[nH]3)C2)CC1 | 7.98% | 9.6% [at 85.7 µM] | 10.1% | 7.95% | 
13 | O=C(NCCc1ccccc1)N1CCn2cccc2C1Cc1ccccc1 (stereo not given) | 0.987% |  | -8.34% | -0.866% | inactive
14 | COc1ccc(CCN2C(=O)c3cc4occc4n3CC2(C)C(=O)NC2CCCCCC2)cc1OC (stereo not given) | -3.67% | -1.83% | -64.2% | -5.31% | 
15 | c1ccc(-c2cc3c(cn2)NCCN(CC2CC2)C3)cc1 | 8.66% | 7.08% [at 114 µM] | 4.63% | 6.73% | 
16 | COc1ccc(-c2nc3ccccc3[nH]2)cc1 | -76.2% |  | -74.3% | -79.7% | 15.2 µM (active)
17 | CC(C)Cn1c(=O)c2ccccc2n2c(=O)n(CC(=O)c3cccc(Cl)c3)nc12 | -9.22% | -5.46% | -38.9% | -8.68% | 
18 | CCc1ccc(NS(=O)(=O)c2ccc3c(c2)n(C)c(=O)n3C)cc1 | 4.08% | 0% | -40.6% | -1.22% | 
19 | CC1CC(C)CN(S(=O)(=O)c2ccc3c(c2)oc(=O)n3CC(=O)Nc2ccc(F)cc2)C1 (stereo not given) | 4.26% | 0% | -4.58% | -42.5% | 
20 | O=C(CCc1nnc2n(CCc3ccccc3)c(=O)c3ccccc3n12)NCCCN1CCCCC1 | -0.192% | 0% | 0.418% | 0.873% | 
21 | Cc1cnc(C2CCC2)n1C1CCN(C(=O)CCC2CCCC2)CC1 | -8.04% | -7.84% | -13.3% | -7.48% | 
22 | c1ccc(Cn2cc(CN3CCN(c4ccncc4)CC3)c(-c3cc4ccccc4o3)n2)cc1 | 5.39% | 12.1% | 1.15% | 6.65% | 
23 | Oc1ccc(NCCN2CCCC2)cc1 | -10.9% | -14.6% [at 114 µM] | -12.3% | -7.62% | 
24 | CCN1CCN(c2nc3c(S(=O)(=O)c4ccc(Br)cc4)nnn3c3ccccc23)CC1 | 1.75% | 2.08% | -1.61% | -3.25% | 
25 | c1ccc(-c2cc3c(cn2)NCCN(Cc2ccccn2)C3)cc1 | 1.39% | 3.72% [at 85.7 µM] | -8.79% | -1.82% | 
26 | O=C(Nc1ccc(F)c(Cl)c1)N1CCn2cccc2C1Cc1ccccc1 (stereo not given) | -2.26% | 1.87% | -5.36% | -6.59% | 
27 | O=C(CCCc1nnc2n3nc(-c4ccccc4)nc3c3ccccc3n12)NCCCN1CCCCC1 | -1.71% | 0% | 2.5% | 0.451% | 
28 | O=C(Nc1ccc2ncnc(N3CCCCC3)c2c1)C1CCCCC1 | -75.6% |  | -81.1% | -86.5% | 19.2 µM (active)
29 | COc1ccc(CCN2C(=O)c3cc4occc4n3CC2(C)C(=O)NC2CCCCC2)cc1OC (stereo not given) | 2.48% | 0% | -47.9% | 1.36% | 
30 | CN1CCC(N2C[C@@H]3C[C@H]2C(=O)N(CC2CC2)c2ccccc2O3)CC1 | 4.01% | 2.68% [at 85.7 µM] | -1.59% | 3.64% | 
